GDH-TPI counter – counter-screen for M. tuberculosis FBA inhibitors: GDH-TPI coupled enzymes; GDH-TPI coupled enzyme counterscreen, NADH absorbance; inhibition, % at 4.8 µM; hit rate 1.2% among 360,000; AID 588335;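 also: 0% = DMSO wells and 100% = wells lacking the enzyme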
RecA intein inh – blocks M. tuberculosis RecA intein splicing | cell-free RecA intein splicing, fluorescence | inhibition, % (concentration not given with the values) | P9WHJ3 | hit rate 0.75% among 290,000 | AID 2221; in the data active = inhibition above about 30%;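 also: 0% = vehicle wells and 100% = reference inhibitor control wells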
Mtb bLac sens – beta-lactam sensitization of Mtb H37Rv | inhibition, % at 25 µM | AID 434955 | M. tuberculosis H37Rv growth with meropenem, percent inhibition | hit rate 0.27% among 330,000; call rule not given here;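 also: growth measured after seven days incubation then overnight dye step; 0% = bacteria only wells and 100% = bacteria with antibiotic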
FBA Mtb inh – Mtb fructose-bisphosphate aldolase inhibition; hit rate 2.3% among 360,000; inhibition, % at 1 µM; purified M. tuberculosis FBA, fluorescence read-out; in the data active = inhibition above about 27%;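 also: 0% = vehicle and 100% = reference inhibitor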
Target sequence (P9WQA3 whole entry, looked up): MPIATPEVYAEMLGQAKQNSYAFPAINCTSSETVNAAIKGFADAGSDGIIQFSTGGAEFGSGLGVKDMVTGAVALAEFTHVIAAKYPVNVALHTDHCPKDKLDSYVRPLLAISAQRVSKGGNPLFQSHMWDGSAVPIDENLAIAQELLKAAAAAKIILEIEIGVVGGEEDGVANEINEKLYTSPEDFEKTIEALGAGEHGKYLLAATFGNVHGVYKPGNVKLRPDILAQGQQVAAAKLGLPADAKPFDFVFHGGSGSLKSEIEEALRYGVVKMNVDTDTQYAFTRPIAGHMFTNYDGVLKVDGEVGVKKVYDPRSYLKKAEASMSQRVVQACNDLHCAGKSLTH
CCHF vOTU inh-1 – blocks the CCHF virus ovarian tumor domain protease; inhibition, % at 11.5 µM; hit rate 0.55% among 370,000; CCHFV vOTU protease, Pep-AMC fluorescence; also: 0% = vehicle wells with enzyme and 100% = no enzyme wells
CCHF vOTU inh-2 – confirmation of CCHF virus vOTU protease inhibitors. shares compounds with CCHF vOTU inh-1. Recombinant CCHFV vOTU, Pep-AMC fluorescence. inhibition, % at 11.5 µM. hit rate 17% among 1,900. AID 686976
* hit, by the source's call; . = not tested or not shown. A selection: hits, their analogues and other compounds. The true share with any hit is near 4.2%. Rule as the data show it, unless noted: active = inhibition above about 30%; inactive = the rest.

SMILES	GDH-TPI counter	RecA intein inh	Mtb bLac sens	FBA Mtb inh	CCHF vOTU inh-1	CCHF vOTU inh-2
COC(=O)C1=C(C)N(C)C(=NCc2cccc(C(F)(F)F)c2)NC1c1ccc(F)cc1 (stereo unspecified)	.	.	.	.	-4	.
CN(C)C(=O)Oc1ccc(-c2nnco2)cc1	-2	-2	10	-3	0	.
CCOC(=O)N1CCN(c2ccc(Cl)cc2)CC1	6	0	-3	1	-3	.
Cc1cc(C)c(C2C(C#N)=C(N)Oc3n[nH]c(C)c32)cc1CN1CCCC1 (stereo unspecified)	-5	25	-12	1	-4	.
CC1(C(=O)Nc2ccc3c(c2)OCO3)Cc2c(-c3ccccc3)ccnc2O1 (stereo unspecified)	7	.	.	0	3	.
CCOC(=O)C1=C(c2ccccc2)O/C(=C(\C(=O)OC)C(F)(F)F)S1	10	2	2	3	7	.
COC(=O)[C@]12C[C@H](CC(=O)NCCC(C)C)C(=O)N(Cc3ccc(Cl)cc3Cl)C1=C[C@H](C(C)(C)C)O[C@@H]2C	.	.	.	.	31*	6
O=C(Cn1nnc(-c2ccc(N3CCOCC3)cc2)n1)c1ccccc1	.	.	.	.	-3	.
Cc1nnc(N/N=C/c2cccc(OCc3ccc(Cl)c(Cl)c3)c2)n1N	10	74*	100	-1	103*	-10
CCOC(=O)[C@]12CCCC=C1N(Cc1ccc(Cl)cc1Cl)C(=O)[C@H](CC(=O)NCCc1ccccc1OC)C2	.	.	.	.	30*	-2
COc1ccc(-n2c(SCc3cccc4ccccc34)nnc2-c2ccccc2)cc1	.	.	.	.	0	.
N#Cc1ccc(-c2nc3ccc(Br)cn3c2Cc2ccccc2C(F)(F)F)cc1	.	.	.	1	26	.
C[C@H]1CNCCN1c1ccc(N2CC[C@@H](O)C2)c(C#N)c1	.	.	.	.	34*	-20
CC(C)C[C@H]1COc2cc(Br)ccc2S(=O)(=O)N1Cc1cn(CCC2OCCO2)nn1	.	.	.	.	4	.
CCOP(=O)(OCC)C(Nc1cccc(C(F)(F)F)c1)c1ccc(C)cc1 (stereo unspecified)	-4	-3	5	-1	30*	11
Cc1ccccc1S(=O)(=O)N1[C@@H](c2ccc(Br)cc2)C(C(=O)O)=CC[C@H]1c1ccc(Cl)cc1	7	.	7	2	45*	22
CCOc1ccc(NS(=O)(=O)c2ccc(-c3cnc(C4CC4)o3)cc2)cc1	2	6	7	1	30*	-16
O=C(N/N=C/c1c(O)n(CCc2ccccc2)c(=O)[nH]c1=O)c1ccccc1O	20	25	2	14	32*	-8
O=C(Nc1ccc(F)cc1)OCCCN1C(=O)CCC12CCCCC2	.	.	.	.	4	.
Cc1ccc(OCc2nc(C#N)c(NCc3ccco3)o2)cc1	5	10	12	1	6	.
O=C(CSc1nnc(-c2ccncc2)n1-c1ccc(Cl)cc1)c1ccc(Cl)c(Cl)c1	.	.	.	.	5	.
Nc1[nH]c(C(=O)c2ccc(Br)cc2)c(-c2cccc3ccccc23)c1C(=O)NCCc1c[nH]c2ccccc12	.	.	.	.	-2	.
C[C@H](O)[C@@H]1CN2CCc3c([nH]c4cccc(-c5ccccc5)c34)[C@@H]2C[C@@H]1N(C)C(=O)c1ccco1	.	.	.	.	-5	.
COc1ccc(/C=N/NC(=O)CCCCCNC(=O)c2ccccc2)cc1	0	-1	-1	4	7	.
O=C1CC(N2CCCN(Cc3ccccc3)CC2)=NC(=O)N1c1ccc(Br)cc1	.	.	.	.	7	.
SMILES	GDH-TPI counter	RecA intein inh	Mtb bLac sens	FBA Mtb inh	CCHF vOTU inh-1	CCHF vOTU inh-2
Nc1c(N(Cc2ccco2)C(=O)COc2ccccc2Cl)c(=O)[nH]c(=O)n1Cc1ccccc1	0	.	4	-1	31*	-15
COc1cccc(/C=N/Nc2nnc(C)n2N)c1O	9	-2	3	-2	88*	-8
Cc1cc(Br)cn2c(Cc3ccccc3C(F)(F)F)c(-c3ccco3)nc12	.	.	.	.	30*	11
COc1ccc(C2CC(=O)C(c3cccc(Cl)c3)=CN2Cc2ccccc2)cc1 (stereo unspecified)	.	.	.	.	5	.
O=S(=O)(Nc1ccc(-c2cn3c(n2)SCC3)cc1)c1cccs1	12	-2	0	0	6	.
COc1cc(N)c2ncccc2c1Cl	12	.	.	46*	97*	-6
O=C(Nc1ncc([N+](=O)[O-])s1)C1CCN(S(=O)(=O)c2cnc[nH]2)CC1	5	15	-6	-9	31*	-1
O=C1C[C@@H](O)[C@H](O)c2cccc(O)c21	.	.	.	.	45*	-2
CCOC(=O)C1=C(C)OC2(O)c3ccccc3C(=O)C12O (stereo unspecified)	-9	3	-7	-3	103*	19
CCc1ccc(N=C2NC(=O)/C(=C/c3cc(OC)c(OC)c(OC)c3)S2)cc1	30	.	2	1	5	.
COc1cc(CNc2ncnc3c2ncn3[C@H]2CN(Cc3cccc(C(F)(F)F)c3)C[C@@H](CO)O2)cc(OC)c1OC	3	.	.	2	31*	-9
Nc1ccc2c(O)cc(S(=O)(=O)O)cc2c1	4	.	.	3	52*	-40
CC(=O)Oc1cc(C)c(Cl)c2c(OC(C)=O)cc(C(C)=O)c(O)c12	.	.	.	.	32*	18
O=C1CC2(CCN(C(=O)COc3ccccc3)CC2)Oc2ccccc21	8	-1	-3	7	-9	.
CCOC(=O)Nc1ccc(NCc2ccc(F)cc2)nc1N	18	.	2	7	67*	-5
CCOc1ccc2c(c1)C(C)=CC(C)(C)N2C(=O)Nc1ccccc1F	1	-1	5	4	71*	-100
O=C(O)CC/C(=C\c1ccc(N2CCCC2)c([N+](=O)[O-])c1)c1nc2ccccc2s1	18	7	1	-5	33*	10
Nc1nc(-c2ccccc2)nc2sc3c(c12)CCCC3	6	0	7	6	30*	-17
CN(C)C=Nc1c(C(=O)c2ccccc2)sc2nccc(N(C)C)c12	13	-1	-3	-10	30*	-2

Assay outcomes from PubChem BioAssay.
